Only some compounds are listed: those with a hit (about 11% of all), similar ones and a draw of the others.
HEK293 tox – Cytotoxic Profiling in HEK 293 Cell Line of Diverse Libraries Using Quantitative High-Throughput Screening; Potency, µM (top dose mostly 115 µM), most hits filed as inhibitors; AID 1345083, 2018; HEK 293 viability, ATP luminescence (CellTiter-Glo), 48-72 h; 6.6% of 94,000 active; active means well fitted curve in the direction sought with a large enough effect; inconclusive means small, poorly fitted or top-dose-only effect, or another doubt; inactive means no such curve, though single readings can be large; an effect the other way counts as inactive or inconclusive; further: nearly all actives have a fitted effect of over 60% in size
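Cytotoxicity was scored by loss of ATP-coupled luminescence (CellTiter-Glo) in HEK 293 cells. Compound treatment ran 48 or 72 hr at 37 degree Celsius, 5% CO2, 95% humidity.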
NIH3T3 tox – Cytotoxic Profiling in NIH 3T3 Cell Line of Diverse Libraries Using Quantitative High-Throughput Screening; NIH 3T3 viability, CellTiter-Glo ATP luminescence, 48-72 h; Potency, µM (series often up to 96.7 µM), usual class: inhibitors; 4.3% of 94,000 active; AID 1345082, 2018; active means well fitted curve in the direction sought with a large enough effect; inconclusive means small, poorly fitted or top-dose-only effect, or another doubt; inactive means no such curve, though single readings can be large; an effect the other way counts as inactive or inconclusive; further: nearly all actives have a fitted effect of over 55% in size
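First NIH 3T3 cells are plated at 400 cells/well; next compound is pinned in; then plates incubate 48 or 72 hr at 37 °C; finally CellTiter-Glo is added and luminescence read after 10 min.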
hNpr1 antagonist – Natriuretic polypeptide receptor (hNpr1) antagonism - Primary qHTS; Atrial natriuretic peptide receptor 1 (Homo sapiens), P16066; 1.6% of 76,000 active; HEK293 hNpr1 GloSensor cGMP, ANP-stimulated luminescence; Potency, µM (series often up to 46.3 µM), actives largely listed as inhibitors; further: nearly all actives have a fitted effect of over 60% in size
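Compound pre-incubated 30 min at room temperature on GloSensor-loaded HEK293 cells stably carrying hNpr1 and the pGS-40F cGMP biosensor. Stimulation uses hNppA at 0.1 nM final; luminescence is taken at baseline and 20 min post-agonist.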
FLuc inh – Firefly luciferase inhibition profiling of diverse chemical library using quantitative high-throughput screening | 2.5% of 76,000 active | Potency, µM (highest dose often 115 µM), most hits filed as inhibitors | purified P. pyralis luciferase, luminescence, biochemical | Luciferin 4-monooxygenase (Photinus pyralis), P08659; active means well fitted curve in the direction sought with a large enough effect; inconclusive means small, poorly fitted or top-dose-only effect, or another doubt; inactive means no such curve, though single readings can be large; an effect the other way counts as inactive or inconclusive; further: nearly all actives have a fitted effect of over 65% in size
Target sequence (P08659 whole entry, looked up): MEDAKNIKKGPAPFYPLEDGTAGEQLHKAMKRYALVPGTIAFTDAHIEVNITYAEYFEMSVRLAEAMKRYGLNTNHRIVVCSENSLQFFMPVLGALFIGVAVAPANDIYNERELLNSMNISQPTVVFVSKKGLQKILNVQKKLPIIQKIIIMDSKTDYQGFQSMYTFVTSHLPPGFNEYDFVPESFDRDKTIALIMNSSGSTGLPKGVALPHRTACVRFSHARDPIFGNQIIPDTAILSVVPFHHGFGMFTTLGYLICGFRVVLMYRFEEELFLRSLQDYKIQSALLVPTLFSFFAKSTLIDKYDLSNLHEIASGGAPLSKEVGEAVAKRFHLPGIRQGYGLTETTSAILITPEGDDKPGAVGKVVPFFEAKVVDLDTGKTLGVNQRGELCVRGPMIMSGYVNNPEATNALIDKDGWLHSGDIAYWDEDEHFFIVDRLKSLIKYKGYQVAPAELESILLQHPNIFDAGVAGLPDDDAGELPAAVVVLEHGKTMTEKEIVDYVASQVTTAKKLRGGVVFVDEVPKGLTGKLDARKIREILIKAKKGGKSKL
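Luminescence read by CCD imager after adding enzyme (10nM final) to wells holding compound, titrated in qHTS. Substrates 10uM each D-luciferin and ATP; buffer 50mM Tris acetate pH 7.5, 10mM Mg acetate, Tween-20, BSA.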
NPR1 antag cnf – Natriuretic polypeptide receptor (hNpr1) antagonism - Confirmation | HEK293 hNpr1 cGMP GloSensor luminescence, ANP-stimulated | 76% of 1,400 active | AID 1347044, 2019 | shares compounds with hNpr1 antagonist | Potency, µM (titrated, usually from 57.6 µM), actives largely listed as inhibitors; further: nearly all actives have a fitted effect of over 70% in size
Npr2 selectivity – Natriuretic polypeptide receptor (hNpr2) antagonism - Subtype selectivity assay. shares compounds with hNpr1 antagonist. HEK293 hNpr2 GloSensor cGMP luminescence, CNP-stimulated. Potency, µM (series often up to 57.6 µM), most hits filed as inhibitors. 67% of 1,400 active. AID 1347046, 2019; further: nearly all actives have a fitted effect of over 70% in size
FLuc counter – Natriuretic polypeptide receptor (hNpr1) antagonism - Confirmation firefly luciferase (FLuc) inhibition counterscreen; shares compounds with hNpr1 antagonist; purified FLuc enzyme, luminescence, Km substrate; Potency, µM (doses to about 57.6 µM), usual class: inhibitors; 0.7% of 1,400 active; AID 1347047, 2019; active means well fitted curve in the direction sought with a large enough effect; inconclusive means small, poorly fitted or top-dose-only effect, or another doubt; inactive means no such curve, though single readings can be large; an effect the other way counts as inactive or inconclusive
GloSensor cGMP – Natriuretic polypeptide receptor (hNpr1) antagonism - Counterscreen GloSensor control cell line; shares compounds with hNpr1 antagonist; HEK293 GloSensor cGMP, SNP-stimulated, luminescence; Potency, µM (series often up to 57.6 µM), most hits filed as inhibitors; 69% of 1,400 active; further: nearly all actives have a fitted effect of over 70% in size
Hits are given with their value; – = inactive; ? = inconclusive; · = no result shown. Unless noted, the call rests on the fitted dose curve.

SMILES	HEK293 tox	NIH3T3 tox	hNpr1 antagonist	FLuc inh	NPR1 antag cnf	Npr2 selectivity	FLuc counter	GloSensor cGMP
Cc1ccc(C(=O)N2CCN(c3cc(-c4ccc(Cl)cc4)[nH]n3)CC2)cc1F	?	?	17.8µM	–	27.3µM	21.7µM	–	24.3µM
O=C(Nc1cccnc1)c1nc2c(o1)CCN(CCCc1ccccc1)CC2	?	?	–	–	·	·	·	·
COCCNC(=O)[C@@H]1C[C@@H](O)CN1C1CCN(C(=O)c2ccccc2OC)CC1	–	–	–	–	·	·	·	·
CC(C)(C)C(=O)N[C@H]1C[C@@H](Cc2cc(CN3CCN(c4ccccc4)CC3)on2)C1(C)C	?	–	11µM	–	19µM	17µM	–	12µM
COC(=O)[C@@H]1Cc2c([nH]c3ccccc23)[C@H]2C[C@@H](N3CCOCC3)C[C@@H](c3ccccc3)N21	?	?	–	–	·	·	·	·
CCOc1ccc(CC(=O)N2CCC(Cc3nc(-c4ccc(OC)cc4)no3)CC2)cc1OCC	?	?	15.8µM	–	27.3µM	21.7µM	–	24.3µM
COc1ccc(C(=O)Nc2ccc(-c3noc([C@@H]4CCCN4Cc4ccc(F)cc4)n3)cn2)cc1	?	?	11.2µM	–	13.7µM	17.2µM	–	12.2µM
Cc1ccc(C(=O)N[C@H]2CO[C@H]3[C@@H]2OC[C@@H]3Nc2nccc(-c3ccc(-c4ccccc4)cc3)n2)cc1	12.6µM	–	?	–	?	–	–	–
CCOc1ccc(C(=O)N2CCC3(CC2)N=C(c2ccc(Cl)cc2)NO3)cc1	?	–	8.9µM	–	19µM	17µM	–	15µM
Cc1nc2cccnc2n1CC1CCCN(S(=O)(=O)c2ccc(CC(C)C)cc2)C1 (centres undefined)	32µM	?	13µM	–	22µM	24µM	–	22µM
CN1CC(=O)N(C2CCCNCC2)Cc2c(NCCCN3CCCCC3)ncnc21 (centres undefined)	–	–	·	·	·	·	·	·
Cc1nn2c(c1-c1ccccc1-c1ccccc1)N(Cc1ccccc1)CCC2	?	13µM	14µM	–	6.3µM	8.9µM	–	4µM
Cc1[nH]c(=O)c(C#N)cc1C(=O)N1CCCC2(CCC(=O)N(C3CC3)C2)C1 (centres undefined)	–	–	–	–	·	·	·	·
Cc1cc(=O)n(CC(=O)Nc2cccc(C(F)(F)F)c2)c(N2CCC(C)CC2)n1	35µM	22µM	10µM	–	12µM	14µM	–	11µM
O=C(COc1ccccc1)NCCC1CCN(C(=O)Nc2ccccc2)CC1	–	–	–	–	·	·	·	·
O=C(NCCc1ccccc1)c1cc2n(n1)CC(c1ccc(Cl)cc1)OC2 (centres undefined)	?	?	?	–	?	?	–	?
c1coc(-c2nc(C3CCOC3)nn2C2Cc3ccccc3C2)c1 (centres undefined)	–	?	–	–	·	·	·	·
C[C@@H]1CN(C(=O)c2ccc(F)cc2F)CC[C@@]1(O)C1CCOCC1	–	–	–	–	·	·	·	·
COc1cc(N2CCC(CO)(Cc3ccccc3C(F)(F)F)CC2)ncn1	?	?	11µM	–	19µM	19µM	–	15µM
COc1ccc(C(=O)Nc2ccc(-c3noc([C@@H]4CCCN4Cc4ccco4)n3)cn2)cc1	?	?	12.6µM	–	13.7µM	19.3µM	?	17.2µM
O=C(N[C@H]1CO[C@H]2[C@@H]1OC[C@@H]2n1nnnc1Oc1ccc2c(c1)OCO2)c1ccc(C(F)(F)F)cc1	?	?	7.9µM	–	6.9µM	8.6µM	–	5.4µM
CC1(C)[C@H](Cc2cc(CO)on2)C[C@@H]1NC(=O)c1cccnc1	–	–	–	–	·	·	·	·
O=C1[C@@H]2C[C@@H](CN2C2CCOCC2)Oc2ccccc2N1Cc1ccc(OC(F)(F)F)cc1	?	?	–	–	·	·	·	·
Cc1cc(F)ccc1NC(=O)c1cc2n(n1)CC(c1ccc(Br)cc1)OC2 (centres undefined)	79µM	–	?	–	?	?	–	?
COc1ccc(CN2C[C@H]3CN(Cc4ccc([N+](=O)[O-])cc4)CCN3C2=O)cc1	?	?	22µM	–	16µM	18µM	–	16µM
SMILES	HEK293 tox	NIH3T3 tox	hNpr1 antagonist	FLuc inh	NPR1 antag cnf	Npr2 selectivity	FLuc counter	GloSensor cGMP
COc1ccc(C(=O)N2CCC3(CC2)N=C(c2ccc(Br)cc2)NO3)cc1OC	?	–	10µM	–	6.9µM	11µM	–	6.9µM
Cc1ccc(-c2c(C(=O)NCc3ccccc3F)nc3sccn23)cc1	–	–	·	·	·	·	·	·
CC(C)CC(=O)N1CCCCCNC(=O)[C@H]2C[C@H](C(=O)N3CCc4ccccc4C3)C[C@H]21	?	–	–	–	·	·	·	·
CC(C)CN1C(=O)c2cccn2CC1CNC(=O)c1nn(C)c2ccccc12 (centres undefined)	?	–	·	·	·	·	·	·
O=C(c1ccccc1F)N1CCC2(CC1)CC(OCC1CC1)CCO2 (centres undefined)	–	–	–	–	·	·	·	·
COc1ccc2nc3n(c2c1)[C@@H](CNCc1cnc2ccccc2c1)COC3	–	–	–	–	·	·	·	·
Cc1cc(=O)n(CC(=O)Nc2ccc(C)c(F)c2)c(N2CCc3ccccc3C2)n1	8.9µM	?	16µM	–	–	–	–	–
CCc1ccccc1NC(=O)N1CCCC(Cn2cnc3cccnc32)C1 (centres undefined)	–	–	–	–	·	·	·	·
CCN1C(=O)Cc2ccccc2C1C(=O)NCc1ccccc1Br (centres undefined)	–	–	–	–	–	?	–	–
O=C(Cc1c[nH]c2ncc(-c3ccccc3C(F)(F)F)cc12)N1CCOCC1	?	?	2µM	–	4.44µM	8.86µM	–	3.96µM
Cc1nn(-c2ccc(C(C)(C)C)cc2)c(C)c1[C@@H]1C=C[C@@H](NC(=O)c2ccc(N(C)C)cc2)C1	?	?	–	–	·	·	·	·
CC1(C)C(=O)N(Cc2ccc(O)cc2)[C@H]2CN(CCCc3ccccc3)C[C@H]2[S+]1(=O)[O-]	?	?	–	–	·	·	·	·
CCNC(=O)O[C@@H]1CO[C@H]2[C@@H]1OC[C@@H]2Nc1nccc(-c2ccc(-c3ccccc3)cc2)n1	10µM	?	6.31µM	–	6.85µM	13.7µM	–	9.68µM

Screening results: PubChem, National Center for Advancing Translational Sciences (NCATS)
